Data as given in PubChem BioAssay.
Some of the results follow. Active and inactive are the calls of the source.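 How the source made its calls, unless noted: active means mean inhibition across four replicates of at least 40 percent at the single tested concentration; inactive means the rest.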

Assays:
[1] = NFkB reporter suppression in cystic fibrosis bronchial cells – cell-based, uHTS hits, panel, cytotoxicity readout, dose response (AID 624344); conditions: CF bronchial epithelial cells, PAF-induced NFkB reporter inhibition, with PAF, run 1; at 79 µM (top of the series) unless noted
[2] = as above; conditions: CF bronchial epithelial cells, PAF-induced NFkB reporter inhibition, with PAF, run 2; at 79 µM (top of the series) unless noted
Cytotoxicity = assay: as above; conditions: CF bronchial epithelial cells; run 1, at 19.8 µM (top of the series)
[3] = biological target: Tumor necrosis factor receptor superfamily member 10B (Homo sapiens) (UniProt O14763); assay: viability loss of caspase-8 NB7 cells with TRAIL – with/without TRAIL, luminescence panel, confirmation (AID 651596; in the data active means activity above about 50%); conditions: NB7 neuroblastoma + caspase-8, TRAIL sensitization, NB7 Caspase-8, with TRAIL, mean of runs, at 10 µM, stronger effect = higher value
[4] = as above; conditions: NB7 neuroblastoma + caspase-8, without TRAIL, NB7 Caspase-8, without TRAIL, mean of runs, at 10 µM
[5] = HIF-2a driven luciferase blockers, single dose – luminescence, 786-0 RCC cells, confirmation (AID 651580); conditions: HIF-2a luciferase reporter luminescence, overnight, at 18.8 µM, stronger effect = higher value
[6] = HIF-1a luciferase reporter signal reduction – MiaPaCa-2 cells, single concentration, counter-screen for HIF-2a inhibitor project, confirmation (AID 651589;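 active means mean inhibition of the reporter signal across four replicates at the single tested dose of 50% or more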); conditions: MiaPaCa-2 HIF-1a luciferase reporter, desferoxamine, overnight; at 18.8 µM; stronger effect = higher value
[7] = biological target: Tumor necrosis factor receptor superfamily member 10B (Homo sapiens) (UniProt O14763); assay: compound enhancement of TRAIL-induced cell killing – NB7 cells plus caspase-8, luminescence, panel, dose response (AID 652002); conditions: NB7 neuroblastoma +caspase-8, TRAIL sensitization, luminescence viability, NB7+Caspase-8, with TRAIL, run 1; at 12.5 µM (top of the series)
[8] = biological target: Tumor necrosis factor receptor superfamily member 10B (Homo sapiens) (UniProt O14763); assay: as above; conditions: NB7 neuroblastoma +caspase-8, TRAIL sensitization, luminescence viability, NB7+Caspase-8, with TRAIL, run 2; at 12.5 µM (top of the series)
[9] = as above; conditions: NB7 neuroblastoma +caspase-8, no TRAIL, compound-alone cytotoxicity counter-screen, luminescence viability, NB7+Caspase-8, run 1; at 12.5 µM (top of the series) unless noted
[10] = as above; conditions: NB7 neuroblastoma +caspase-8, no TRAIL, compound-alone cytotoxicity counter-screen, luminescence viability, NB7+Caspase-8, run 2; at 12.5 µM (top of the series) unless noted

Sequence of Tumor necrosis factor receptor superfamily member 10B (Homo sapiens) (O14763 whole entry, looked up): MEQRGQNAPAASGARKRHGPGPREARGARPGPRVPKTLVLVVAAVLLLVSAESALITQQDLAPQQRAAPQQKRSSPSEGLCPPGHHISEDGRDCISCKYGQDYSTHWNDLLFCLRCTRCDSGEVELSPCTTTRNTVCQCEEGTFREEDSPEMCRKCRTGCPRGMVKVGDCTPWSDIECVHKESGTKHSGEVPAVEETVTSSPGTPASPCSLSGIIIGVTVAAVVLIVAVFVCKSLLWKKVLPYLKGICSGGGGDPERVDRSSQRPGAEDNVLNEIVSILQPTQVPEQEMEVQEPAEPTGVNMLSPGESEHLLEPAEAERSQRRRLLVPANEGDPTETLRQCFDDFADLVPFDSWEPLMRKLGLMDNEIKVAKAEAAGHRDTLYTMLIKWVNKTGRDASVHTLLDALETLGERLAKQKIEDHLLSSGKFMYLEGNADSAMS

With `CCOC(=O)c1c(-c2ccc(C)cc2)csc1NC(=O)c1ccc(N2C(=O)CCC2=O)cc1` the inhibition [1] was 30.1% and the inhibition [2] was 81.4%.

In the case of `COc1cccc(-c2cc(NC=O)c3ncc(-c4ccc(C(C)=O)cc4)n3c2)c1`, the inhibition [1] is reported as 84.6% and the inhibition [2] is reported as 93.6%.

In the case of `CN(C)c1ccc(C(C(=O)NC2CCCCC2)N(Cc2ccco2)C(=O)c2snc(C(N)=O)c2N)cc1` (centres undefined), the inhibition [1] is reported as 105% and the inhibition [2] is reported as 102%.

Compound `CCCCCCc1cc2cc(S(=O)(=O)c3ccc(F)cc3)c(=O)oc2cc1O` has an inhibition [1] of 103% and an inhibition [2] of 87.3%.

For `c1cnc2ccc(-n3ccnc3)cc2c1`, the inhibition [1] was 115% and the inhibition [2] was 102%.

In the case of `Cc1cc(C)c(O)c(CN(C)Cc2cc(Cl)cc(Cl)c2O)c1`, the inhibition (Cytotoxicity) is reported as 12%.

With `CCOc1ccccc1NC(=O)c1nc(S(=O)(=O)Cc2ccccc2)ncc1Cl` the inhibition [1] was 78%, the inhibition [2] was 83.5% and the activity [3] was 79.4%. It also gave an activity [4] of 99.5%.

For `Cc1nnnn1/C(=C\c1ccccc1)C(=O)OCC(=O)N1CC2(C)CC1CC(C)(C)C2` (centres undefined), the inhibition [5] was 62% (active) and the inhibition [6] was 67.3% (active).

For `Cc1c(CCC(=O)O)c(=O)oc2cc3occ(-c4ccccc4)c3cc12`, the inhibition [5] was 68.1% (active) and the inhibition [6] was 50.7% (active).

Compound `Cc1ccc(C(=O)Nc2cccc(C(F)(F)F)c2)cc1NC(=O)c1nccnc1N` has an inhibition [1] of 75.2%, an inhibition [2] of 76% and an activity [3] of 50.6%. For the same compound, the activity [4] was 39%.

For `CCOc1ccc(CNC(=O)C2CCCN(c3nnc(C)c4c(C)n(-c5ccccc5)nc34)C2)cc1` (centres undefined), the inhibition [5] was 6.1% (inactive) and the inhibition [6] was -3.66% (inactive).

For `O=[N+]([O-])/C=C/c1ccc2c(ccn2Cc2ccccc2)c1`, the inhibition [5] was 45.4% (active) and the inhibition [6] was 104% (active).

In the case of `Cc1ccc(NC(=S)NC(NC(=O)Cc2cccc3ccccc23)C(Cl)(Cl)Cl)cc1` (centres undefined), the inhibition [5] is reported as -32.9% (inactive) and the inhibition [6] is reported as 98.7% (active).

With `CCOc1cc(/C=C(/C#N)c2ccc(Cl)cc2)cc(Cl)c1OCC(=O)O` the inhibition [5] was 98.1% (active) and the inhibition [6] was 91.2% (active).

Compound `CCS(=O)(=O)c1ncc(Cl)c(C(=O)Nc2ccccc2OC)n1` has an inhibition [1] of 95.8%, an inhibition [2] of 86% and an activity [3] of 98.4%. The activity [4] was 99%.

Compound `Cc1nn(-c2ccccc2)c(Cl)c1C(=O)N1CCN(c2ncnc3c2cnn3-c2ccccc2)CC1` has an inhibition [1] of 114%, an inhibition [2] of 98.4% and an activity [3] of 82%. The activity [4] was 59.6%.

With `COCC(C)n1c(C)cc(C(=O)COc2ccc(C)nc2[N+](=O)[O-])c1C` (centres undefined) the inhibition [5] was 55% (active) and the inhibition [6] was 41.4% (inactive).

Work on `CCOC(=O)c1sc(NC(=O)c2cccc(S(=O)(=O)N3CCc4ccccc43)c2)c(C#N)c1C` yielded an inhibition [1] of 79.6%, an inhibition [2] of 80.5% and an activity [3] of 53.4%. The activity [4] was 41.3%, the activity, % sensitization [7] was 29.7% and the activity, % sensitization [8] was -18%. The activity, % sensitization [9] was 1.22% and the activity, % sensitization [10] was -10%.

With `O=C1C=C(c2ccc(Cl)cc2)C(=O)N1Nc1ccccc1` the inhibition [5] was 95.2% (active) and the inhibition [6] was 41% (inactive).

In the case of `Cn1ncc2c(O/N=C(\N)c3ccc(C(C)(C)C)cc3)ncnc21`, the inhibition [1] is reported as 101%, the inhibition [2] is reported as 112% and the activity [3] is reported as 98.5%. It also gave an activity [4] of 98.8%.

With `CCN1CCN(CCNC(=O)c2ccc3c(c2)NC(=O)/C(=C\c2cccc(Cl)c2)S3)CC1` the inhibition [5] was -18.3% (inactive) and the inhibition [6] was 108% (active).

With `CC[C@@H]1Cc2cc(O)ccc2C2=C1c1ccc(O)cc1C[C@H]2CC` the inhibition [5] was 54.5% (active) and the inhibition [6] was 104% (active).

With `CCN1CCC(O)(/C=C/c2ccc(C)cc2)C(C(=O)/C=C/c2ccc(C)cc2)C1` (centres undefined) the inhibition [5] was 5.88% (inactive) and the inhibition [6] was 105% (active).

Compound `O=Nc1ccc(NO)c2ccccc12` has an inhibition [1] of 77.1% [at 39.5 µM], an inhibition [2] of 48.9% and an activity [3] of 79.8%. It also gave an activity [4] of 47.2%, an activity, % sensitization [7] of 19% and an activity, % sensitization [8] of 40.7%. For the same compound, the activity, % sensitization [9] was 39.7% and the activity, % sensitization [10] was 31.2%.

In the case of `COc1ccc(C(=O)/C=C/c2ccc(-c3ccccc3)cc2)cc1CSCC(=O)O`, the inhibition [5] is reported as -10.7% (inactive) and the inhibition [6] is reported as 62.4% (active).

For `CCOC(=O)C(=Cc1ccccc1OC)C(=O)OCC`, the inhibition [5] was 57.5% (active) and the inhibition [6] was 75.7% (active).

`Cc1cccc(N(Cc2cc(=O)[nH]c3ccccc23)C(=O)CCl)c1` gave an inhibition [1] of 95.1%, an inhibition [2] of 90.7% and an activity [3] of 98.3%. It also gave an activity [4] of 98.5%.

For `OCCN1CCN(C(=S)c2ccc(-c3ccccc3)cc2)CC1`, the inhibition [5] was 93% (active) and the inhibition [6] was 69.1% (active).

In the case of `CCCc1[nH]nc2c1C(C1CC=CCC1)C(C#N)=C(N)O2` (centres undefined), the inhibition [5] is reported as 8.58% (inactive) and the inhibition [6] is reported as 39.6% (inactive).

Compound `O=C(COC(=O)c1ccccc1C(=O)c1ccc(Cl)c([N+](=O)[O-])c1)NC1CCCCCC1` has an inhibition [1] of 110%, an inhibition [2] of 99.7% and an activity [3] of 98.1%. For the same compound, the activity [4] was 97.2%.

With `CC(C)(C)c1cc(C(=O)N/N=C/c2ccc([N+](=O)[O-])s2)n[nH]1` the inhibition [5] was 74.6% (active) and the inhibition [6] was 98.4% (active).

For `COC(=O)c1c(NC(=O)CCCC(=O)O)sc2c1CCCCC2`, the inhibition [5] was 41.2% (active) and the inhibition [6] was 27.3% (inactive).
